PubChem BioAssay AID1347165 (National Center for Advancing Translational Sciences (NCATS), 2019)
Out of some 220,000 compounds screened, about 5,700 (2.6%) were called active. Entries that show only a call come without a potency. Roughly 18% stayed inconclusive and do not appear here. Calls follow the shape of the dose curve; as a rule, active = well fitted inhibition curve with a large enough effect; inconclusive = small, poorly fitted or top-dose-only effect; inactive = no such curve, though single readings can be large or run the other way. The sample as a whole holds a higher share of actives than the screen did.

biological target: Lysine-specific demethylase 5B (Homo sapiens) (UniProt Q9UGL1); experiment: Primary screen for KDM5B Histone Demethylases FDH-coupled qHTS; conditions: FDH-coupled NADH fluorescence (FDH is formaldehyde dehydrogenase); series mostly up to 57.7 µM; also: nearly all actives have a fitted effect of over 70% in size
Procedure, shortened: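 Here, H3K4me3 peptide (12.5 µM in substrate mix) is demethylated by KDM5BΔAP, 200 nM final, after 10 min compound exposure. Formaldehyde product is coupled through FDH (0.25 U/mL in mix) to NADH fluorescence; 30-min ΔRFU feeds dose-response curves.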
Potency is read from the fitted curve at half-maximal effect.

Chain of Lysine-specific demethylase 5B (Homo sapiens) (Q9UGL1 whole entry, looked up): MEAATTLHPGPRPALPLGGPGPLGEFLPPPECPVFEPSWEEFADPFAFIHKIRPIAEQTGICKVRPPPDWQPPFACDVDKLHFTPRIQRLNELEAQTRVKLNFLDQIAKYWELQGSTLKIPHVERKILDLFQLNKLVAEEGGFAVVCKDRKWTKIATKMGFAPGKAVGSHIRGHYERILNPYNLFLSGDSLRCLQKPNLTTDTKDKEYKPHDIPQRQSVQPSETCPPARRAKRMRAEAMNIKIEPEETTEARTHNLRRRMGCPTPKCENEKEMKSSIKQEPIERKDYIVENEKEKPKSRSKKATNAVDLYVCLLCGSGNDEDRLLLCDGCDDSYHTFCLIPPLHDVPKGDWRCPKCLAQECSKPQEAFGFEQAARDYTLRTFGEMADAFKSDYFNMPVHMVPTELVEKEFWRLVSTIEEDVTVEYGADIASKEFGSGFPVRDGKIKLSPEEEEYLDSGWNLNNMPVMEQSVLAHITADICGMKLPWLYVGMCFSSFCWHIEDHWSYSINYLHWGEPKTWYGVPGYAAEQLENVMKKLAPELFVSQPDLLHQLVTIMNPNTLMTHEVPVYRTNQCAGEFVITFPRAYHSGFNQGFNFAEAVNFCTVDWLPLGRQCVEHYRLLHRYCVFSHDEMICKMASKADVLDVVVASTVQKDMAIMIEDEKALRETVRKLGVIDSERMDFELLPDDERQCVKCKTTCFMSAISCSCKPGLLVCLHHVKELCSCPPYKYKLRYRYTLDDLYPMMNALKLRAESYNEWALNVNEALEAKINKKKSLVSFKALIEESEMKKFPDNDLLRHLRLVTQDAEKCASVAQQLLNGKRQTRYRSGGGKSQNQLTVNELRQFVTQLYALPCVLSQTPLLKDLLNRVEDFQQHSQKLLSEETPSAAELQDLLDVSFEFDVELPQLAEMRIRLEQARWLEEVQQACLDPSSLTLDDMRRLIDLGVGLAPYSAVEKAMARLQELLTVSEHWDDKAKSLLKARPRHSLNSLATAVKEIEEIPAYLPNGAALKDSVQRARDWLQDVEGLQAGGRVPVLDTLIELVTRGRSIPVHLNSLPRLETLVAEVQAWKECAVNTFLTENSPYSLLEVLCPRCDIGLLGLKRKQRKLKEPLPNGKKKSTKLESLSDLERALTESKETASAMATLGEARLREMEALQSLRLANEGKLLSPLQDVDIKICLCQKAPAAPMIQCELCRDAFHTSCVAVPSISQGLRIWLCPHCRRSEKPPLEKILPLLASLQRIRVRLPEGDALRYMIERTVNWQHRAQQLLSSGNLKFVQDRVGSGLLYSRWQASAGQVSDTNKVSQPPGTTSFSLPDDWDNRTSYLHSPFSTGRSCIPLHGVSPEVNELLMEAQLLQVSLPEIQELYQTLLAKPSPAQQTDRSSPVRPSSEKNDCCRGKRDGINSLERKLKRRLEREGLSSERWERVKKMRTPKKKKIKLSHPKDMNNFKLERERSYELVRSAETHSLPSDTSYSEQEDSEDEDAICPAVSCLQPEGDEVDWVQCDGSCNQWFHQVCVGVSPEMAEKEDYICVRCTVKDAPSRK

Compound	Potency
COc1ccccc1Cc1nnc(NC(=O)c2cccc(NC(=O)c3ccccc3)c2)s1	inactive
Cc1nc(C)c(C(=O)C2=C(O)C(=O)N(CCN3CCOCC3)C2c2ccc(C(C)(C)C)cc2)s1 (configuration not stated)	inactive
Cc1ncsc1C(=O)NCc1ccc(N2CCCCCC2)nc1	inactive
CC(=O)Oc1ccc(C(=O)Nc2ccc(O)c(-c3nc4ccccc4o3)c2)cc1	inactive
NC(=O)c1cccc(-c2ncc3c(n2)OCCN(c2cccc(C(F)(F)F)c2)C3=O)c1	inactive
O=C1c2cnc(-c3ccc(O)c(F)c3)nc2OCCN1Cc1ccccc1	20 µM (active)
Cc1cccc(NC(CNS(=O)(=O)c2ccccc2)c2ccccc2)c1 (configuration not stated)	inactive
CC(C)NC(=O)CN(C)CC(O)COc1ccc(Cl)cc1 (configuration not stated)	inactive
Cn1cc(C#N)cc1-c1nc(COc2ccccc2)nn1CC(F)(F)F	inactive
COc1nccnc1NC1CCN(C(=O)CCc2ccccc2)CC1	25.1 µM (active)
O=C(NCc1ccc(Cl)cc1)c1cccn2nccc12	35.5 µM (active)
CCCCCOC(=O)COc1ccc2c(=O)c(Oc3cccc(C)c3)c(C(F)(F)F)oc2c1	inactive
COc1ccc(CN(C)C(=O)c2nn(C)c(=O)c3ccccc23)cc1F	inactive
Cc1ccc(OCCOc2cccc(/C=N/NC(N)=O)c2)cc1	inactive
CC1CCCCN1CCNC(=O)c1cc2c(s1)-c1ccccc1OC2 (configuration not stated)	inactive
CC1(C(=O)NCc2ccc3c(c2)OCO3)CCc2cnc(NCc3ccccc3)nc21 (configuration not stated)	25.1 µM (active)
CC(=O)N1CCN(C(=O)c2ccc3c(ccn3C)c2)CC1	inactive
COc1ccccc1CNC(=O)c1nn(C)c(=O)c2ccccc12	inactive
CCc1nc2c(c(-c3ccc(Cl)cc3)n1)CCN([S+](=O)([O-])c1cccs1)CC2	inactive
Cc1oc2ccn(Cc3ccccc3F)c(=O)c2c1C(=O)NCCCN1CCCCC1C (configuration not stated)	inactive
C=CCNC(=O)C(NC(=O)c1cccc(OC)c1)C1CCN(C(=O)c2ccccc2F)CC1 (configuration not stated)	31.6 µM (active)
COc1cccc(-c2noc(CC3CCN(C(=O)c4ccc(F)cc4)CC3)n2)c1	inactive
CN(C)C[C@@H]1CN(C)C[C@H]1NC(=O)c1ccnnc1	inactive
O=C1NC[C@@H](CCC(=O)N2CCN(c3ccccn3)CC2)N2C[C@@H](NCc3ccccc3)C[C@@H]12	31.6 µM (active)
CC(C)CNC(=O)NCC1Cn2cccc2C(=O)N1Cc1ccccc1 (configuration not stated)	inactive
Cc1ccc2c(=O)cc(C(=O)N(Cc3ccc(Cl)cc3)C3CCS(=O)(=O)C3)oc2c1C (configuration not stated)	inactive

Compound	Potency
COc1ccc(-c2nccc3c(=O)cc(N(C)c4ccccc4)oc23)cn1	inactive
CN(C)C[C@@H]1CN(C)C[C@H]1NC(=O)c1cc2ccccc2[nH]1	25.1 µM (active)
Cc1ccccc1NC(=S)NNC=O	inactive
CCOc1ccccc1C(=O)N[C@@H]1CN(c2ncccn2)C[C@H]1CO	22.4 µM (active)
Cn1ccnc1C(=O)N1CCC2(CC1)CN(c1ncccn1)CC2CO (configuration not stated)	22.4 µM (active)
Cc1cn2nc(C(=O)Nc3cc(F)cc(F)c3)cc2c(N(C)Cc2ccccc2)n1	25.1 µM (active)
O=C(c1cccc(Cl)c1)N1CCc2nc(C3CC3)nc(-c3ccc(Cl)cc3)c2C1	inactive
COc1cccc(-c2ccc(F)c(C(N)=O)c2)c1OC	inactive
CCN1CCN(C(=O)Cn2nc(C)c3sc(-c4ccccc4)nc3c2=O)CC1	22.4 µM (active)
COc1ccc(NC(=O)c2cnc3ccccc3n2)c(OC)c1	inactive
CN(C)C(=O)c1cccc(NCC(=O)NC(=O)NCc2ccccc2)c1	inactive
O=[N+]([O-])c1ccccc1CN1C[C@H](O)C[C@H]1c1nc(-c2ccc(F)cc2)no1	25.1 µM (active)
CC(=O)N1CCN(Cc2cc(F)ccc2Cl)CC(O)C1 (configuration not stated)	inactive
Cc1csc(CNC(=O)N(C)Cc2ccc3c(c2)OCCO3)n1	inactive
COc1ccc(OC)c(C2C3=C(CC(C)(C)CC3=O)Nc3nc(-c4cccc(C)c4)nn32)c1 (configuration not stated)	inactive
CCOCC(=O)Nc1nn(-c2cccc(F)c2)c2cccc(N3CCOC3=O)c12	28.2 µM (active)
COc1ccc(CNC(=O)c2noc(-c3ccc(F)cc3)n2)cc1	inactive
CCC(C)c1ccc(-n2c(SCC(=O)N3CCC3)nc3ccccc3c2=O)cc1 (configuration not stated)	inactive
Cc1nc(-c2cn(C3CCCN(C(=O)c4cccs4)C3)nn2)no1 (configuration not stated)	inactive
CC(C)(C#N)C(=O)NCCc1ccc(OCc2ccccc2)cc1	inactive
CN(C)c1ccc(C(=O)N[C@H]2C[C@H]3C(=O)NC[C@@H](CCC(=O)N4CCCCC4)N3C2)cc1	inactive
Cc1ccccc1CN1C(=O)c2ccccc2Sc2ccc(C(=O)NCCCN3CCOCC3)cc21	inactive
Cc1cc2c(s1)CCCCCCCCCC/C2=N\Nc1ccc([N+](=O)[O-])cc1	inactive
Cc1noc(C)c1-c1nccc2c(=O)cc(N3CCOCC3)oc12	39.8 µM (active)
CN(CCc1cn[nH]c1)c1ccc(-c2nc(-c3ccccc3F)no2)cn1	28.2 µM (active)
CC(=O)Nc1ccc(SCC(=O)N(Cc2nc3ccccc3c(=O)[nH]2)CC2CCCO2)cc1 (configuration not stated)	inactive

Compound	Potency
CN(C)c1ccc(C(=O)/C=C/c2ccncc2)cc1	inactive
O=C(c1ccco1)N1CCC(C(=O)N2CCN(C(=O)C3CC3)CC2)CC1	inactive
CC(C)c1ccc(/C=C/C(=O)NCCCN2CCOCC2)cc1	inactive
COCCN1C(=O)c2cccn2CC1CNC(=O)c1ccccc1F (configuration not stated)	inactive
Cc1ccc(C(=O)N2CCN(c3oc(C4CC4)nc3C#N)CC2)c(C)c1	inactive
Cc1cccc(N2CCN(C(=O)c3cc4n(n3)CC(c3ccc(Cl)cc3)OC4)CC2)c1 (configuration not stated)	inactive
CN(C)c1cccc(-c2cn(C)c(=O)n3cc(COc4ccc(Cl)cc4)nc23)c1	25.1 µM (active)
COc1ccc(C(=O)N[C@H](C(=O)NCc2ccccc2)C(C)C)cc1	inactive
O=C1CCN(C(=O)C2CCN(C(=O)CCCc3ccccc3)CC2)CCCCCCN1	inactive
CC(C)(C)C(=O)Cn1ccn2nc3c(c2c1=O)CCCC3	inactive
C=CCNC(=O)c1cn2c(n1)CN(C(=O)c1ccccc1F)CC2	inactive
O=C(Nc1cccn2nc(C3CCC3)nc12)c1cccc(F)c1	inactive
O=C(/C=C/c1ccc(Cl)cc1Cl)Nc1ccc(-c2ccccc2)cc1	inactive
COc1ccc(-c2noc3ncnc(N4CCC(C(=O)NCCN5CCCCC5)CC4)c23)cc1	inactive
CCCn1nc(C(=O)OCc2nc(-c3cccc(OC)c3)no2)c2ccccc2c1=O	inactive
Cc1cccc(C(=O)N2CCCC(C(=O)N3CCN(c4ccccn4)CC3)CCNC(=O)CC2)c1 (configuration not stated)	15.8 µM (active)
O=C(c1cc(-c2ccccc2)n[nH]1)N1CCN(c2ncccn2)CC1	inactive
CC(=O)N[C@H]1CN(c2cncc(C(=O)N3CCCC3)n2)C[C@@H]1C1CC1	28.2 µM (active)
CCc1c(C(=O)Nc2ccc3nc(C)sc3c2)cnn1-c1ccc(OC)nn1	inactive
O=C(NCc1ccccc1)N1CCN2C(=O)NC[C@H]2C1	inactive
COc1ccccc1C(=O)N1CCC2(C1)C(=NC1CCCCC1)NC(=O)N2c1cccnc1 (configuration not stated)	inactive
O=C(CCNc1c(-c2ccc(F)cc2)nc2cnccn12)Nc1ccc2c(c1)OCO2	25.1 µM (active)
Cc1cc(NC(=O)Nc2c(C3=CCCCC3)c(C)nn2C)ccc1Br	inactive
COc1ccc(OC2CCN(C(C)=O)CC2)c(C(=O)NCc2snnc2C)c1	inactive
CN(Cc1nccn1C)C(=O)c1cc(CN2CCC(Cc3ccccc3)CC2)on1	inactive
Cc1cc(Cl)ccc1-c1ccc(CN)cc1	inactive

Compound	Potency
COCC(=O)N1CCN(C2CCN(CCc3ccccc3)C2=O)CC1 (configuration not stated)	inactive
Cc1csc2nc(COc3ccc(NC(=O)C4CCCCC4)cc3)cc(=O)n12	inactive
O=C(COc1cccc(-n2cnnn2)c1)Nc1ccc(S(=O)(=O)N2CCOCC2)cc1	inactive
O=c1cc(N2CCOCC2)oc2c(NCc3ccncc3)nccc12	35.5 µM (active)
COc1cccc(-c2ccnc3nc(Cc4cc(F)cc(F)c4)nn23)c1	25.1 µM (active)
CCn1c(=O)c2ccccc2n(CC(=O)Nc2ccccc2C(F)(F)F)c1=O	inactive
Cc1ccc(-c2noc(-c3cccc(Cl)c3)n2)cc1	inactive
Cc1nc(-c2cn(C3CCCN(C(=O)c4cc(F)ccc4F)C3)nn2)no1 (configuration not stated)	inactive
Cc1ccc2c(COC(=O)COc3ccc(C)c(C)c3)cc(=O)oc2c1	inactive
Cc1ccc(C(=O)c2ccccc2C(=O)OCc2c(Cl)cccc2Cl)cc1	inactive
Cn1c(=O)c2c(nc(NCc3cccs3)n2Cc2ccc(F)cc2)n(C)c1=O	inactive
Cc1cc(Br)c(S(=O)(=O)NCCO)cc1C	inactive
CCOC(=O)c1ccc(NC(=O)CCn2ccn3nc4c(c3c2=O)CCCC4)cc1	inactive
O=C(c1ccc2[nH]ccc2c1)N1CCN(S(=O)(=O)c2cccc3nonc23)CC1	inactive
CC1(C)Cc2c(sc3c2c(=O)n(CCO)c(=O)n3CCc2ccccc2)CO1	inactive
CCn1ccnc1CN(C)C1CCCN(CCc2ccccc2)C1 (configuration not stated)	inactive
Cc1ccc(CNC(=O)Cc2cn(C)c3ccccc23)cc1	inactive
Cc1cc(NC(=O)CSc2nc(=O)cc(N)n2-c2ccc(F)cc2)no1	inactive
COC(=O)c1cccc(NC(=O)N2CCc3c(nc4cc(-c5ccccc5)[nH]n4c3=O)C2)c1	11.2 µM (active)
CN(Cc1nnc(-c2ccc(Br)s2)o1)C1CCCC1	inactive
Cc1cc(C)cc(C(=O)NCCC(=O)N2CCCC2)c1	inactive
O=C(c1cccnc1)N1CCC2(CCCN(C3CCOCC3)C2=O)C1 (configuration not stated)	inactive
O=C(NCc1c[nH]c2ncccc12)c1ccccc1F	inactive
COc1ccccc1-c1[nH]nc2ncc(-c3cccc(CO)c3)nc12	39.8 µM (active)
